Source: PubChem BioAssay (National Center for Advancing Translational Sciences (NCATS))
Pf growth 96h: P. falciparum growth inhibition at 96 hour, primary screen for plastid delayed-death inhibitors; P. falciparum luciferase reporter growth, 96 h; Potency, µM (titrated, usually from 28.7 µM), without a hit: top-dose activity change, negative = inhibition, hits mostly inhibitors; 320,000 tested, 6.9% active; AID 504834; further: potency means the concentration at half of the fitted maximal effect; on the % scale 0 is the no-effect control and ±100 the full control effect
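Erythrocytes infected with luciferase-expressing P. falciparum were dispensed at 2% hematocrit and 0.05% parasitemia (final), then incubated with compounds 96 hours at 37 C in 5% CO2. Luminescence after detection reagent addition reported growth.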
CHX counter: counter-screen for Shiga toxin inhibitors: cycloheximide protein synthesis inhibition; cell reporter, cycloheximide protein synthesis inhibition counterscreen; 300,000 tested, 12% active; max response, %; in the data active means max response mostly above about 13%, no sharp cut-off; inactive means mostly below about 14%; further: read at 38.3 µM for the half of the compounds with a filed dose; 0% is about no effect
Shiga inhibitor: Shiga toxin inhibition. inhibition, % at 38.7 µM. 290,000 tested, 9.2% active. AID 2315. Vero cells, Shiga toxin protein synthesis inhibition reporter; in the data active means inhibition mostly above about 28%, no sharp cut-off; inactive means mostly below about 43%; further: 0% is about no effect
Pf growth 48h: inhibits P. falciparum growth in the first generation, 48 h. P. falciparum luciferase growth in erythrocytes, 48 h. Potency, µM (series often up to 28.7 µM), for inactives: top-dose activity change, negative = inhibition, most hits filed as inhibitors. 310,000 tested, 5.9% active. AID 504832; further: potency means the concentration at half of the fitted maximal effect; on the % scale 0 is the no-effect control and ±100 the full control effect
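Erythrocytes infected with P. falciparum carrying an integrated firefly luciferase reporter (2% hematocrit, 0.1% parasitemia final) were exposed to compounds in RPMI 1640 with 0.5% Albumax at 37 C, 5% CO2. Growth inhibition was scored as reduced luminescence.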
Active calls of the source: *; i = inactive; ? = inconclusive; . = not tested or not shown; + = active, no number; [ ] = another dose, or the depositor's remark. In the library only some 21% were active in any assay of this set; here they are far more common. Unless noted, the call rests on the fitted dose curve; in most records, active means well fitted inhibition curve with a large enough effect; inconclusive means small, poorly fitted or top-dose-only effect, or another doubt; inactive means no such curve, though single readings can be large or run the other way.

SMILES	Pf growth 96h	CHX counter	Shiga inhibitor	Pf growth 48h
Cc1cc(Nc2ccccc2)nn1C(=O)c1ccc([N+](=O)[O-])cc1	9.3µM*	-3	-7	2%
O=C(O)COc1ccc(NC(=O)c2ccco2)cc1	11%	1	4	.
COc1ccccc1CCc1nnc(CCC(=O)NCC(C)Oc2cccnc2)o1 (configuration not stated)	17µM*	1	-2	21%
CCOc1cc(NC(=O)c2cnccn2)c(OCC)cc1NC(=O)c1cccc(F)c1	5%	-1	-17	13%
O=C(c1cc2ccccc2oc1=O)N(Cc1ccccc1)CC1CCCO1 (configuration not stated)	?	6	16	?
COc1ccc(-n2nc(C(=O)NCC(=O)N3CCN(c4ccccn4)CC3)c3ccccc3c2=O)cc1Cl	?	27*	40	12%
C=CCN1C(=O)/C(=C\c2cccc(OC(=O)c3ccco3)c2)SC1=S	14%	-1	-6	-20%
CN(C)CCNC(=O)c1onc(CSc2ccc(F)cc2)c1C(=O)NCCN(C)C	3%	-6	3	13µM*
CCCCn1c(C)cc2c(c1=O)C1O[C@](c3ccsc3)(Cc3ccccc31)O2	5%[5.75 µM]	-3	i	?
N/C(Cn1nnc(-c2ccccc2)n1)=N\O	?	-1	1	23%
O=C(NC1CC1)c1ccc(F)cc1Cl	.	6	3	24%
O=C(C1CCCO1)N1CCN(S(=O)(=O)c2cc(C(F)(F)F)ccc2Cl)CC1 (configuration not stated)	14%	.	.	-3%
NC(=S)N/N=C/c1ccccc1OC(=O)c1cc2ccccc2oc1=O	0.59µM*	20	31	0.33µM*
Cc1cc(=O)[nH]c(N/N=C/c2c(C)nn(-c3ccccc3)c2Cl)n1	8.3µM*	7	26	4.7µM*
COc1ccc(C)cc1NC(=O)CN1CCN(S(=O)(=O)c2ccc3ccccc3c2)CC1	12µM*	.	.	?
O=C(NCCC(c1ccccc1)c1ccccc1)c1cnc2sccn2c1=O	26%	-3	-4	-6%
O=C1/C(=C/c2cccnc2)CC/C1=C\c1cccnc1	?	63*	34	?
O=C(Nc1nc(-c2ccccc2)cs1)C1CCCN(S(=O)(=O)c2ccccc2)C1 (configuration not stated)	?	3	20	.
CC(Oc1ccc(F)cc1)C(=O)Nc1cc(C(F)(F)F)ccc1-n1cncn1 (configuration not stated)	0.41µM*	.	.	0.59µM*
COc1cc(/C=N/O)ccc1OCc1ccc(C(=O)O)cc1	383%	54*	21	256%
COC(=O)CC(=O)CSc1nc(C)cc(C)c1C#N	8.3µM*	-2	25	21%
COCCNC(=O)Cn1nc(C)c([N+](=O)[O-])c1C	3%	1	-8	11%
CC1CN(C(=O)c2ccc(NS(=O)(=O)c3ccc(F)cc3)cc2)CC(C)O1 (configuration not stated)	2%	-4	-6	5%
O=C(CNC(=S)N(Cc1ccccc1)Cc1cccnc1)NCc1ccccc1	?	1	-9	-18%
O=c1oc(-c2ccccc2F)nc2scc(-c3ccccc3)c12	?	21*	32*	48%
SMILES	Pf growth 96h	CHX counter	Shiga inhibitor	Pf growth 48h
CC1CCN(c2nc(-c3ccncc3)nc3ccccc23)CC1	4.7µM*	-3	19	4.1µM*
O=C(CC(c1ccco1)C1CCCCC1=O)c1ccco1 (configuration not stated)	?	-5	1	-22%
COC(=O)c1c(NC(=O)c2ccccc2C(=O)O)sc2c1CCC2	-14%	-4	.	26%
Cc1cccn2c(=O)c(C=O)c(N3CCC4(CC3)OCCO4)nc12	-7%	9	-9	-27%
CCc1noc(C)c1C(=O)N(CCC(C)C)c1c(N)n(Cc2ccccc2)c(=O)[nH]c1=O	17%	.	.	?
COc1ccc(NC(=O)C(OC(=O)c2cnccn2)c2ccccc2)cc1Cl (configuration not stated)	-25%	17*	53	2%
NNC(=O)c1cc2c(N3CCC(Cc4ccccc4)CC3)ncnc2s1	?	-6	-8	?
O=C(COc1ccc(Cl)cc1Cl)Nc1ccc(C(=O)Nc2ccccc2C(=O)O)cc1	?	35*	45	15%
CCN(CC)CCn1c2ccccc2c2nc3ccc([N+](=O)[O-])cc3cc21	?	27*	92*	?
c1ccc(-c2nc(-c3cccnc3)cs2)cc1	?	46*	52*	?
CN1CC(=O)N2[C@H](c3ccc4c(c3)OCO4)c3[nH]c4ccccc4c3C[C@@H]2C1=O	.	1	-11	.
O=C(CC1CCCC1)Nc1cc(C(F)(F)F)ccc1-n1cncn1	-37%	.	.	?
C=CCNc1nc(-c2ccc(O)c(C(N)=O)c2)cs1	-17%	22*	45	8%
CCCN[C@@H](C)C(=O)Nc1ccccc1C	-17%	.	.	-4%
CC1=C(C(=O)OC2CCCCC2)C(c2ccccc2)NC(=O)N1 (configuration not stated)	9.3µM*	4	-5	8%
O=C(Cc1ccc(F)cc1)N/N=C/c1ccc(-c2ccc(Cl)c(C(=O)O)c2)o1	2%	-2	2	-2%
O=C(CSc1nnnn1-c1ccccc1)c1ccco1	0%	36*	27	44%
CNCc1nc2ccccc2[nH]1	?	0	7	20%
COc1ccccc1Nc1nc(-c2sc(NC(=O)c3ccccc3)nc2C)cs1	?	9	26	?
Cc1sc(NC(=O)CSc2nnc(-c3ccccc3)o2)c(C#N)c1C	-21%	33*	58*	20%
O=C(Nc1ccc(OC(F)(F)F)cc1)c1cnccn1	?	55*	101*	192%
Cc1cc2c(sc3ccccc32)c(C)n1	26%	8	39	26%
COc1ccc(CCNC(=O)C(=O)NCC2CCCN2S(=O)(=O)c2ccccc2)cc1 (configuration not stated)	12µM*	.	.	-38%
N#C/C(=C\c1cn[nH]c1-c1ccc(Cl)cc1)C(=O)NC1CC1	9%	-7	-10	-16%
CSc1ncc(C(=O)Nc2ccc(Cl)cc2)c(C)n1	31%	14	39*	8%
SMILES	Pf growth 96h	CHX counter	Shiga inhibitor	Pf growth 48h
C[C@@]12C(=O)N(CC3CC3)CC(=O)N1[C@H](C1CC1)[C@@H]1C(=O)N(c3ccccc3)C(=O)[C@@H]12	53%	-2	-4	21%
CN(c1ccc(O)cc1)S(=O)(=O)c1ccc2ccccc2c1	84%	24*	77*	107%
CCCNC(=O)C1CN(S(=O)(=O)c2ccccc2)CCN1S(=O)(=O)c1ccccc1 (configuration not stated)	.	1	-3	-28%
Cc1cc2n(n1)SC(Nc1ccc(F)c(Cl)c1)N2 (configuration not stated)	9%	32*	+	34%
CCOC(=O)C1=C(N)Oc2cc(O)ccc2C1c1cccc(Cl)c1 (configuration not stated)	-16%	-2	-8	19%
Cc1cccc(C(=O)Oc2ccccc2C2C[C@]3(C)CC(=O)NC3N2C(=O)c2cccc(C)c2)c1 (some centres not stated)	5.9µM*	-5	-7	.
N#CCCn1cc(/C=N/NC(=O)c2ccncc2)c(-c2ccc(F)cc2)n1	0%	-1	-2	8%
